MITF primary: inhibitors of human MITF | O75030 | AlphaScreen MITF homodimerization, bead proximity signal | inhibition, % at 2.6 µM | 650,000 compounds, 0.91% hits; in the data active = inhibition above about 50%
GPR151 ag: human GPR151 activation; 650,000 compounds, 1% hits; activation, % at 11.2 µM; Q8TDV0; PathHunter beta-arrestin GPR151 cells, luminescence; in the data active = activation above about 4.9%
TEAD-YAP block: TEAD-YAP interaction inhibition; HEK-TIYL cells, TEAD-Gal4/YAP UAS-luciferase luminescence; inhibition, % at 9.12 µM; 640,000 compounds, 1.4% hits; AID 1259422; in the data active = inhibition above about 32%
FBW7 act: human FBW7 E3 ligase activation, primary screen. AlphaScreen FBW7–phospho-cyclin E peptide binding, activator screen. normalized activity (activation), % at 26.1 µM. 650,000 compounds, 0.13% hits; in the data active = normalized activity above about 1.9%;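 also: purified mutant Fbw7 with reduced substrate affinity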
GPR151 conf act: human GPR151 activation, confirmation screen; shares compounds with GPR151 ag; GPR151 PathHunter beta-arrestin cells, luminescence, 90 min; % of EA-reagent control over plate median; activation, % at 11.2 µM; 6,700 tested, under 10 active;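 active = mean percent activation across replicates above the confirmation screen cutoff of 4.91%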
GPR119 ag: activates human GPR119 in a GPR151 counter-screen; AID 1508611; shares compounds with GPR151 ag; 6,700 compounds, 0.3% hits; activation, % at 11.2 µM; GPR119 PathHunter beta-arrestin cells, luminescence, 90 min; 0 = compound-well median, 100 = enzyme-acceptor control;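 active = mean percent activation in the counterscreen above 29.09%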;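 also: counterscreen on off-target GPR119 to flag nonselective hits from the GPR151 activator screen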
Target sequence (Q8TDV5 whole entry, looked up): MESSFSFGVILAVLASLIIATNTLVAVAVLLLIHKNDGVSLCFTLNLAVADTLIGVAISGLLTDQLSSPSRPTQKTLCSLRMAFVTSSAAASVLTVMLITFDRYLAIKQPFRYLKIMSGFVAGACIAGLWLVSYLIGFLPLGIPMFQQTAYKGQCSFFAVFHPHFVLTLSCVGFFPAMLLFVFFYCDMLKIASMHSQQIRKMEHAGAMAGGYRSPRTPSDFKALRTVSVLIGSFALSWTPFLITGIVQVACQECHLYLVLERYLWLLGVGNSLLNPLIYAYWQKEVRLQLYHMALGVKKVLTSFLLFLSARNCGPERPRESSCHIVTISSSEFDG
Of the large screens only hits and unclear results are named; the others gave an inactive call (follow-up assays come after a bar, where shown); ! = a repeat was not active. The list is not random: actives were taken first. Their share in the collection is about 3.4%.

O=C(O)CCCCCn1c(SCC(=O)c2ccccc2)nc2ccsc2c1=O	GPR151 ag 6.5 | GPR151 conf act inactive | GPR119 ag inactive
Cc1cc(C)c(S(=O)(=O)N2CCN(C)CC2)cc1C	none
Cc1nc(C)c(CCNS(=O)(=O)c2ccc3c(c2)CCCC3)s1	none
CCCc1cc(=O)[nH]c(SCC(=O)N2CCN(c3ccccc3OC)CC2)n1	GPR151 ag 6.7 | GPR151 conf act inactive | GPR119 ag inactive
O=C(NC(=S)NNc1ccccc1)c1cc2ccccc2oc1=O	GPR151 ag 5.5 | GPR151 conf act inactive | GPR119 ag inactive
COc1ccccc1C(=O)Nc1ccnn1C1CCN(Cc2cccc(F)c2)CC1	GPR151 ag 6.6 | GPR151 conf act inactive | GPR119 ag inactive
O=C(COC(=O)C1COc2ccccc2O1)c1ccc[nH]1 (centres undefined)	none
O=C(Cc1ccccc1)Nc1ccccc1C(=O)NCc1ccccc1	none
O=C1N[C@@H](Cc2ccc(O)cc2)C(=O)N2CCN(C(=O)c3cc(F)ccc3F)C[C@H]12	GPR151 ag 5.7 | GPR151 conf act inactive | GPR119 ag inactive
Fc1ccc(C2=CC(c3ccccc3)n3nnnc3N2)cc1 (centres undefined)	none
CC(=O)Nc1ccc(NC(=O)C2CC(=O)N(c3ccc(Br)cc3)C2)cc1 (centres undefined)	GPR151 ag 8.5 | GPR151 conf act inactive | GPR119 ag inactive
CCN(CC)C(=O)C1CCCN(c2nc(Nc3cc(OC)c(OC)c(OC)c3)c3ncn(C4CCCCC4)c3n2)C1 (centres undefined)	GPR151 ag 12 | GPR151 conf act inactive | GPR119 ag inactive
O=C(Nc1ccc(Cl)c(Cl)c1)c1ccc(F)c(S(=O)(=O)N2CCOCC2)c1	none
Cc1ccc(NC(=O)CS(=O)(=O)c2ccccc2)cc1	GPR151 ag 6.1 | GPR151 conf act inactive | GPR119 ag inactive
CCN(CCO)c1ccc(NC2=C(NC(C)=O)C(=O)c3ccccc3C2=O)cc1	GPR151 ag 5.1, TEAD-YAP block 61 | GPR151 conf act inactive | GPR119 ag inactive
C/C(=N\Nc1ccc([N+](=O)[O-])cc1S(=O)(=O)N1CCOCC1)c1cccs1	GPR151 ag 6.3 | GPR151 conf act inactive | GPR119 ag inactive
COC(=O)C1CCCCN1Cc1ccc2c(c1)CN(Cc1cnn(C)c1C)CCO2 (centres undefined)	GPR151 ag 5.9 | GPR151 conf act inactive | GPR119 ag inactive
O=C1OC(/C=C/c2cccc(Cl)c2Cl)=NC/1=C\c1ccccc1C(F)(F)F	GPR151 ag 5.8 | GPR151 conf act inactive | GPR119 ag inactive
O=C(Nc1nncs1)c1cccc(Br)c1	none
Cc1cc(-n2c(C)cc(C=O)c2C)no1	none
Cc1nn(C)c(C)c1-c1nc(NCCCN2CCCC2=O)c2ncn(C3CCCCC3)c2n1	GPR151 ag 5.8 | GPR151 conf act inactive | GPR119 ag inactive
O=C(CCS(=O)(=O)c1ccc2c(c1)OCC(=O)N2)Nc1ccc(OC(F)(F)F)cc1	GPR151 ag 7.1 | GPR151 conf act inactive | GPR119 ag inactive
O=C(Cc1ccc2c(c1)OCO2)N1CCC(O)(c2cccc(F)c2)CC1	GPR151 ag 6.8 | GPR151 conf act inactive | GPR119 ag inactive
O=C(Cn1nnc2ccccc21)N1CCc2c(nc(N3CCCCC3)[nH]c2=O)C1	none
O=C(c1cccc([N+](=O)[O-])c1)N1CCN(c2nc(-c3ccc(Cl)cc3)cs2)CC1	none
O=C(Nc1nnc(-c2cccc([N+](=O)[O-])c2)s1)c1cccs1	GPR151 ag 8.6 | GPR151 conf act inactive | GPR119 ag inactive
NC(=O)CSc1oc(-c2cccs2)nc1S(=O)(=O)c1ccc(F)cc1	none
N#CC1=C(N)N(c2cccc(C(F)(F)F)c2)C2=C(C(=O)CCC2)C1c1ccc2c(c1)OCO2 (centres undefined)	GPR151 ag 5.0 | GPR151 conf act inactive | GPR119 ag inactive
COc1ccc(-c2nc(Nc3ccccc3)c3ncn(-c4ccsc4)c3n2)cn1	none
Cc1cccc(CN2C(=O)C3CCCN3c3ccc(C#N)cc32)c1 (centres undefined)	GPR151 ag 9.4 | GPR151 conf act inactive | GPR119 ag inactive
Cc1ccc(N=Cc2ccccc2O)cc1C#N	GPR151 ag 5.6 | GPR151 conf act inactive | GPR119 ag inactive
CCC[C@@H]1NC(=O)[C@H]2CN(Cc3ccccc3OC)CCN2C1=O	none
CC(=O)c1cccc(S(=O)(=O)NCC(F)(F)F)c1	GPR151 ag 5.5 | GPR151 conf act inactive | GPR119 ag inactive
OCC1CCCN1c1nc(NCCc2ccc(O)cc2)c2ncn(-c3ccsc3)c2n1 (centres undefined)	none
COc1ccc(C2CC(=O)C3=C(C2)Nc2ccccc2NC3c2ccccc2C(F)(F)F)cc1 (centres undefined)	none
COc1ccc(NS(=O)(=O)c2ccc(OC)c(Cl)c2Cl)cc1OC	GPR151 ag 11 | GPR151 conf act inactive | GPR119 ag inactive
Cc1ccc(-c2nc3cc(N)ccc3o2)cc1Cl	none
CCOC(=O)C(CC)Sc1nnc(N2CCN(c3ccccc3)CC2)s1 (centres undefined)	none
CCOC(=O)C1=CN(C(C)C)C=C(C(=O)OCC)C1c1ccc(OC)cc1OC	GPR151 ag 5.4 | GPR151 conf act inactive | GPR119 ag inactive
CC(C)C(=O)OCCN1C(=O)c2cccc3c(N4CCOCC4)ccc(c23)C1=O	GPR151 ag 6.6 | GPR151 conf act inactive | GPR119 ag inactive
CCCCc1c(C)c2ccc(OCC(=O)c3ccc(Cl)cc3)cc2oc1=O	none
O=C1C2C(c3ccccc3)OC3(C(=O)c4ccccc4C3=O)C2C(=O)N1CCc1ccc(F)cc1 (centres undefined)	GPR151 ag 7.5 | GPR151 conf act inactive | GPR119 ag inactive
COc1ccc(OC)c(N2CC(O)(c3ccc(OC)c(OC)c3)[N+]3=C2SCCC3)c1 (centres undefined)	GPR151 ag 5.4 | GPR151 conf act inactive | GPR119 ag inactive
O=C1ON=C(c2ccccc2)/C1=C/C=C/c1ccco1	none
Cc1ccc(C(=O)Nc2cc(C(N)=O)cc(C(N)=O)c2)cc1S(=O)(=O)N1CCCCC1	GPR151 ag 6.4 | GPR151 conf act inactive | GPR119 ag inactive
Cc1ccc(-n2nc3c(c2NC(=O)c2c(F)cccc2F)CS(=O)(=O)C3)cc1	none
CC(NC(=O)Cc1ccc(F)cc1)c1ccccc1 (centres undefined)	none
CCOC(=O)c1ccc(N2C(=O)CC(Cc3ccc(Cl)cc3)C2=O)cc1 (centres undefined)	GPR151 ag 9.6 | GPR151 conf act inactive | GPR119 ag inactive
O=C(COc1ccccc1)N1C(=O)c2ccccc2S1(=O)=O	GPR151 ag 5.2 | GPR151 conf act inactive | GPR119 ag inactive
O=C(Oc1ccc(I)cc1)c1ccc([N+](=O)[O-])cc1	GPR151 ag 6.1 | GPR151 conf act inactive | GPR119 ag inactive
O=C(O)/C=C/c1ccc2ccccc2n1	none
Cc1ccc2ncc(C(=O)Nc3cc(C)on3)c(=O)n2c1	GPR151 ag 8.2 | GPR151 conf act inactive | GPR119 ag inactive
COc1ccc(Br)cc1/C=C1\N=C(c2cc(Br)ccc2OC)OC1=O	none
O=C(CSc1nnc2[nH]c(=O)ccn12)Nc1cccc([N+](=O)[O-])c1	none
